Results taken from publication PMC7862700, “An all-to-all approach to the identification of sequence-specific readers for epigenetic DNA modifications on cytosine”.

How the values were obtained:
Assay in all cases: DAPPL (digital affinity profiling via proximity ligation, sequencing); 10 mM Tris-HCl pH 7.5, 50 mM NaCl, 1 mM DTT, 4% glycerol, room temperature, 30 min; GST-TFs on glutathione beads, 16-mer random dsDNA library, 0.1% formaldehyde crosslink after washing; high values mean tight binding
Details in all cases: protein: recombinant; tags: N-terminal GST; dsDNA, one strand shown
FLI1 = biological target: T1, FLI1 (Homo sapiens, UniProt Q01543 1-452)
T1 sequence: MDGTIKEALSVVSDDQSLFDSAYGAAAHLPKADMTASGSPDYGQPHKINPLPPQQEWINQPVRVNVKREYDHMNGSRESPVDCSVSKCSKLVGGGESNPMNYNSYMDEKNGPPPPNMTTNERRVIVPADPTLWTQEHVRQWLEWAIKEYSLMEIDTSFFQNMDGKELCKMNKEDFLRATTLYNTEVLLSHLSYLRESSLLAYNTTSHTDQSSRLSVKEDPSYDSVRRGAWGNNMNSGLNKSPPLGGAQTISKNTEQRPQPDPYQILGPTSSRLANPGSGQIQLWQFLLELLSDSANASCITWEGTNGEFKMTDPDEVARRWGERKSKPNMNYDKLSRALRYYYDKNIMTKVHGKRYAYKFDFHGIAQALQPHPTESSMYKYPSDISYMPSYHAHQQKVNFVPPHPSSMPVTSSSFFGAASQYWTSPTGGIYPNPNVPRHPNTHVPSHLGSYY
Outline: (§1)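 Human transcription factors were made in yeast as GST fusions, captured on glutathione beads and barcoded with DNA. With a tag-only sample included, the pool was incubated with 200 nmole of a random double-stranded 16-mer DNA library in Tris/NaCl/DTT/glycerol buffer at room temperature for 30 min, then crosslinked with 0.1% formaldehyde after washing, ligated by proximity, amplified and sequenced. For binding signal, each hexamer's read frequency for a factor is divided by its frequency for the tag-only sample.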

ELK1 = biological target: T2, ELK1 (Homo sapiens, UniProt P19419 1-428)
T2 sequence: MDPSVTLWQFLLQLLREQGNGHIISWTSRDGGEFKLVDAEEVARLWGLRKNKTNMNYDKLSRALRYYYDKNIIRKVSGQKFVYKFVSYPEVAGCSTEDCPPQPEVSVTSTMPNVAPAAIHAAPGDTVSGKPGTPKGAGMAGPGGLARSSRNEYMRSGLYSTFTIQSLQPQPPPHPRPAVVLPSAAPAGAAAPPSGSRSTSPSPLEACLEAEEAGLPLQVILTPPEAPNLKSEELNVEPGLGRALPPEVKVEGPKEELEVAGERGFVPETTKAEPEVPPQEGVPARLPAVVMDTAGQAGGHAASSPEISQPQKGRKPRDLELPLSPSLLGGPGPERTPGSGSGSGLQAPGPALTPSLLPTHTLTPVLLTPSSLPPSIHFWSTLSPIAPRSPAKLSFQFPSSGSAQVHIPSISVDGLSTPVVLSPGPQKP
Outline: as §1

GABPA = biological target: T3, GABPA (Homo sapiens, UniProt Q06546 1-454)
T3 sequence: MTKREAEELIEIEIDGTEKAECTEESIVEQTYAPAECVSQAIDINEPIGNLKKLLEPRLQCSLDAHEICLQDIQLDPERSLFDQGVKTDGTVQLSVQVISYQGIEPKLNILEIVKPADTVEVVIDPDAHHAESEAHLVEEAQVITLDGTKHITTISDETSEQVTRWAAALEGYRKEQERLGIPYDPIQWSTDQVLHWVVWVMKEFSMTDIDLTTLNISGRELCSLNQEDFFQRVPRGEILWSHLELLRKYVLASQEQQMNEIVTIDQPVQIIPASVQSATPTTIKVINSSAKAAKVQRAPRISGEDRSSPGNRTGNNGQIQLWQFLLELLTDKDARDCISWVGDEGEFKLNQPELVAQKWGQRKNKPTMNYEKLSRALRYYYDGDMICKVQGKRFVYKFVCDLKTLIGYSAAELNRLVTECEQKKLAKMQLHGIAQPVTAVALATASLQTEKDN
Outline: as §1

ERG = biological target: T4, ERG (Homo sapiens, UniProt P11308 1-479)
T4 sequence: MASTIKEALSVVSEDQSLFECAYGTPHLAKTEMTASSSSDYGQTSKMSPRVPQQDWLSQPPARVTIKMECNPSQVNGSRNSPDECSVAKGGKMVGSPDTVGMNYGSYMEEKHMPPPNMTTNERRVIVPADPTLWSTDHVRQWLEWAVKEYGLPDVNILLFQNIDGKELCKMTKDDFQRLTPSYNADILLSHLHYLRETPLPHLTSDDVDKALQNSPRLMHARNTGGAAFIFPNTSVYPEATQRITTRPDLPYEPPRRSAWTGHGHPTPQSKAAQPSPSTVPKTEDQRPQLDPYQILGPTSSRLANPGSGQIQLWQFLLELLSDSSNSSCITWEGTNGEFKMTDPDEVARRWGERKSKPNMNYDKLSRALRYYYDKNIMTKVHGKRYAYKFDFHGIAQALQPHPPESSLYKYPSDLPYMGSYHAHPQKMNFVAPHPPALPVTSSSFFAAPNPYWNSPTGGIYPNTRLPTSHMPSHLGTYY
Outline: as §1

ELF1 = ELF1 (Homo sapiens, UniProt P32519 1-619)
Outline: as §1

EHF = biological target: T5, EHF (Homo sapiens, UniProt Q9NZC4 1-300)
T5 sequence: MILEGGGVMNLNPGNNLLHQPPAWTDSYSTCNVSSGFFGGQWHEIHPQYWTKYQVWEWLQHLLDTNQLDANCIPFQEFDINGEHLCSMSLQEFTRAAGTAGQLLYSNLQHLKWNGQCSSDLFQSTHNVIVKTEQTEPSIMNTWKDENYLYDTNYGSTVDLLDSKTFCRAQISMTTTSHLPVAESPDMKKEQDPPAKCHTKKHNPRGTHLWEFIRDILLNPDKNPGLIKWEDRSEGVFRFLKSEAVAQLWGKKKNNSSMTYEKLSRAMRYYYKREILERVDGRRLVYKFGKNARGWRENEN
Outline: as §1

SPI1 = SPI1 (Homo sapiens, UniProt P17947 1-270)
Outline: as §1

SPIB = SPIB (Homo sapiens, UniProt Q01892 1-262)
Outline: as §1

ELK3 = biological target: T6, ELK3 (Homo sapiens, UniProt P41970 1-407)
T6 sequence: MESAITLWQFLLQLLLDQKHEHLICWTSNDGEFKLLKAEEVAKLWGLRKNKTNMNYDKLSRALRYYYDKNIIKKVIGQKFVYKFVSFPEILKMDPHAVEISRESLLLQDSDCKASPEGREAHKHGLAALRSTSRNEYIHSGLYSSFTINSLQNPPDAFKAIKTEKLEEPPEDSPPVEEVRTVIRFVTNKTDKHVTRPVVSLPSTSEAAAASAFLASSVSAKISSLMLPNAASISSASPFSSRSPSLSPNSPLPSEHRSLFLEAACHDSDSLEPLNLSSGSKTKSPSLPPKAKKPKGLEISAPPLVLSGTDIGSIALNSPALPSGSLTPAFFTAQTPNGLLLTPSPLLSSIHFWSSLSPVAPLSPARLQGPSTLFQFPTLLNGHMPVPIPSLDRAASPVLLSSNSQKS
Outline: as §1

Chain of SPIB (Q01892 whole entry): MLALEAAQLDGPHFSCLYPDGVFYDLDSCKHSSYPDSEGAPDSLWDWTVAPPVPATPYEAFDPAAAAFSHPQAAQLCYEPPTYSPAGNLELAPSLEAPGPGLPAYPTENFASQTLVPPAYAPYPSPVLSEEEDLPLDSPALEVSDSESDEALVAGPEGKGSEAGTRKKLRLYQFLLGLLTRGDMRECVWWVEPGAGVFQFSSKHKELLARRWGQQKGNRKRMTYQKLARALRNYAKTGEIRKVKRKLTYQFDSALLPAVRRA
Chain of ELF1 (P32519 whole entry): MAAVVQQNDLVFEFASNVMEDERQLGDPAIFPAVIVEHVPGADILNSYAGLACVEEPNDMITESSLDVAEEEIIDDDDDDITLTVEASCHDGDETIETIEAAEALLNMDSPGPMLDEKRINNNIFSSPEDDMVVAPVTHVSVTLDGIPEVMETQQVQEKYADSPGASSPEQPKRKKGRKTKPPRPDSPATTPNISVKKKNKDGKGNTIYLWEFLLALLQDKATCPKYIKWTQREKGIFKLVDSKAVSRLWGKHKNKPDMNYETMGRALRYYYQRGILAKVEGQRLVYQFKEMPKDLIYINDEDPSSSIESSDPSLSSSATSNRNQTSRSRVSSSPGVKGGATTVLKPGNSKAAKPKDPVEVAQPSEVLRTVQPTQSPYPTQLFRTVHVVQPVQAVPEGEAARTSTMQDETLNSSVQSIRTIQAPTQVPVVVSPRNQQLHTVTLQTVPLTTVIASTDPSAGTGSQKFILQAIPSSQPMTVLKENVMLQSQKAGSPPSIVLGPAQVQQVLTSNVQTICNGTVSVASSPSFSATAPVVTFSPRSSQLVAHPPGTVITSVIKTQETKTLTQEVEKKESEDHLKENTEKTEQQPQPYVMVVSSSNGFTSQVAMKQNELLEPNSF

Row | Sequence | binding signal (FLI1) | binding signal (ELK1) | binding signal (GABPA) | binding signal (ERG) | binding signal (ELF1) | binding signal (EHF) | binding signal (SPI1) | binding signal (SPIB) | binding signal (ELK3)
1 | TATGCA | 1.24 fold enrichment (6-mer frequency, TF over GST control) | 1.24 fold enrichment (6-mer frequency, TF over GST control) | 1.24 fold enrichment (6-mer frequency, TF over GST control) | 1.26 fold enrichment (6-mer frequency, TF over GST control) | 1.18 fold enrichment (6-mer frequency, TF over GST control) | 1.12 fold enrichment (6-mer frequency, TF over GST control) | 1.34 fold enrichment (6-mer frequency, TF over GST control) | 1.25 fold enrichment (6-mer frequency, TF over GST control) | 1.15 fold enrichment (6-mer frequency, TF over GST control)
2 | ATGTGG | 1.08 fold enrichment (6-mer frequency, TF over GST control) | 1.05 fold enrichment (6-mer frequency, TF over GST control) | 1.11 fold enrichment (6-mer frequency, TF over GST control) | 1.21 fold enrichment (6-mer frequency, TF over GST control) | 1.18 fold enrichment (6-mer frequency, TF over GST control) | 1.23 fold enrichment (6-mer frequency, TF over GST control) | 1.02 fold enrichment (6-mer frequency, TF over GST control) | 1.31 fold enrichment (6-mer frequency, TF over GST control) | 1.1 fold enrichment (6-mer frequency, TF over GST control)
3 | TGCACT | 1.37 fold enrichment (6-mer frequency, TF over GST control) | 1.58 fold enrichment (6-mer frequency, TF over GST control) | 1.4 fold enrichment (6-mer frequency, TF over GST control) | 1.43 fold enrichment (6-mer frequency, TF over GST control) | 1.42 fold enrichment (6-mer frequency, TF over GST control) | 1.3 fold enrichment (6-mer frequency, TF over GST control) | 1.68 fold enrichment (6-mer frequency, TF over GST control) | 1.21 fold enrichment (6-mer frequency, TF over GST control) | 1.26 fold enrichment (6-mer frequency, TF over GST control)
4 | CGGTTC | 1.3 fold enrichment (6-mer frequency, TF over GST control) | 1.43 fold enrichment (6-mer frequency, TF over GST control) | 1.19 fold enrichment (6-mer frequency, TF over GST control) | 1.28 fold enrichment (6-mer frequency, TF over GST control) | 1.27 fold enrichment (6-mer frequency, TF over GST control) | 1.27 fold enrichment (6-mer frequency, TF over GST control) | 1.3 fold enrichment (6-mer frequency, TF over GST control) | 1.33 fold enrichment (6-mer frequency, TF over GST control) | 1.35 fold enrichment (6-mer frequency, TF over GST control)
5 | TTTTTT | 1.12 fold enrichment (6-mer frequency, TF over GST control) | 1.05 fold enrichment (6-mer frequency, TF over GST control) | 1.25 fold enrichment (6-mer frequency, TF over GST control) | 1.12 fold enrichment (6-mer frequency, TF over GST control) | 1.25 fold enrichment (6-mer frequency, TF over GST control) | 1.2 fold enrichment (6-mer frequency, TF over GST control) | 1.36 fold enrichment (6-mer frequency, TF over GST control) | 1.22 fold enrichment (6-mer frequency, TF over GST control) | 1.34 fold enrichment (6-mer frequency, TF over GST control)
6 | ATCCCG | 1.5 fold enrichment (6-mer frequency, TF over GST control) | 1.36 fold enrichment (6-mer frequency, TF over GST control) | 1.47 fold enrichment (6-mer frequency, TF over GST control) | 1.44 fold enrichment (6-mer frequency, TF over GST control) | 1.42 fold enrichment (6-mer frequency, TF over GST control) | 1.39 fold enrichment (6-mer frequency, TF over GST control) | 1.32 fold enrichment (6-mer frequency, TF over GST control) | 1.39 fold enrichment (6-mer frequency, TF over GST control) | 1.34 fold enrichment (6-mer frequency, TF over GST control)
7 | CTATAA | 1.26 fold enrichment (6-mer frequency, TF over GST control) | 1.22 fold enrichment (6-mer frequency, TF over GST control) | 1.18 fold enrichment (6-mer frequency, TF over GST control) | 1.2 fold enrichment (6-mer frequency, TF over GST control) | 1.27 fold enrichment (6-mer frequency, TF over GST control) | 1.12 fold enrichment (6-mer frequency, TF over GST control) | 1.25 fold enrichment (6-mer frequency, TF over GST control) | 1.35 fold enrichment (6-mer frequency, TF over GST control) | 1.25 fold enrichment (6-mer frequency, TF over GST control)
